A short description of test [1]: qHTS assay to identify aromatase inhibitors - cell viability counter screen (AID 743084).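 Also: cells stimulated with testosterone during compound exposure; nearly all actives have a fitted effect of over 55% in size.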 Background: Quantitative high-throughput screening tests each substance at several concentrations.
In test [2] the target is Aryl hydrocarbon receptor (Homo sapiens) (UniProt P35869). Description: qHTS assay to identify small molecule that activate the aryl hydrocarbon receptor (AhR) signaling pathway (AID 743085). Also: nearly all actives have a fitted effect of over 15% in size. Also: potency is read from the fitted curve at half-maximal effect.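 As to activation: HG2L7.5c1 human HepG2 liver cells with stably integrated DRE-driven firefly reporter; series mostly up to about 70 µM.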 The method, boiled down:
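Cell line HG2L7.5c1 (human hepatoma, 20× DRE-luc). Plated, 5 h 37C, compound/DMSO added, 24 h 37C. CellTiter-Fluor 30 min 37C → fluorescence; then ONE-Glo 30 min RT → luminescence.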

A short description of test [3]: qHTS assay to identify small molecule that activate the aryl hydrocarbon receptor (AhR) signaling pathway - cell viability counter screen (AID 743086).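 Also: HepG2 liver cells carrying the AhR DRE luciferase reporter; series mostly up to about 70 µM; nearly all actives have a fitted effect of over 45% in size.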 Put shortly:
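HepG2-AhR-luc (HG2L7.5c1) cells, 4000/well, were preincubated 5 h at 37C, exposed to compound in qHTS format for 24 hr at 37C, then given CellTiter-Fluor for 30 min; viability was read as fluorescence in the reporter wells.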

For test [4], the target named is Peroxisome proliferator-activated receptor gamma (Homo sapiens) (UniProt P37231). Description: qHTS assay to identify small molecule agonists of the peroxisome proliferator-activated receptor gamma (PPARg) signaling pathway (AID 743094; active = well fitted activation curve with a large enough effect in the signal ratio in the repeat runs, not every such curve was filed as active; the % refers to the signal ratio). The method, boiled down:
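Agonism was assessed in a beta-lactamase reporter system, HEK293H cells with a stably integrated UAS-bla construct under PPARg control; the 17 h treatment at 37C preceded a 1 h room-temperature FRET substrate read.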

For test [5] the target is unchanged. Kind of test: qHTS assay to identify small molecule antagonists of the peroxisome proliferator-activated receptor gamma (PPARg) signaling pathway (AID 743191; calls by dose curve; also: series mostly up to about 63 µM; nearly all actives have a fitted effect of over 30% in size). Put shortly:
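GeneBLAzer PPARg UAS-bla HEK293H cells carrying a UAS-driven beta-lactamase reporter were plated at 3000 cells/well, preincubated 5 h at 37C, then given compound for 17 h at 37C; LiveBLAzer B/G FRET substrate was read after 1 h at room temperature.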

Test [6] in a line: qHTS assay to identify small molecule antagonists of the peroxisome proliferator-activated receptor gamma (PPARg) signaling pathway - cell viability counter screen (AID 743194). Also: nearly all actives have a fitted effect of over 55% in size. The method, boiled down:
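PPARg-UAS-bla HEK293H cells were plated, rested 5 h at 37 C, then treated with compounds plus rosiglitazone (50 nM final) for 17 h at 37 C; viability was then read by CellTiter-Glo luminescence after 30 min at room temperature.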

Test [7] in a line: qHTS assay for small molecule agonists of the antioxidant response element (ARE) signaling pathway (AID 743202; active = well fitted activation curve with a large enough effect in the signal ratio in the repeat runs, not every such curve was filed as active; the % refers to the signal ratio). The method, boiled down: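 Following a 16 h, 37 C exposure of reporter HepG2 cells (ARE-driven beta-lactamase, 2,000 cells/well) to compounds, FRET substrate was applied for 2 h at room temperature and fluorescence intensity recorded.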
Test [8] can be described thus: qHTS assay for small molecule agonists of the antioxidant response element (ARE) signaling pathway - cell viability counter screen (AID 743203; calls by dose curve; also: nearly all actives have a fitted effect of over 55% in size). Put shortly: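 ATP content via CellTiter-Glo luminescence served as the viability measure. Cells: ARE-bla HepG2, 2,000 per well. Exposure: 16 hrs, 37C/5% CO2.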
Test [9] in a line: qHTS assay for small molecule activators of the heat shock response signaling pathway - cell viability counter screen (AID 743209). Also: nearly all actives have a fitted effect of over 50% in size. The method, boiled down: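 Compounds dissolved in DMSO were added to overnight-plated HSE-bla HeLa cells and left 5 h at 37 C. Cell viability was quantified by luminescence using CellTiter-Glo.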
A short description of test [10]: qHTS assay for small molecule activators of the heat shock response signaling pathway (AID 743210; active = well fitted activation curve with a large enough effect in the signal ratio in the repeat runs, with a control signal flat, not every such curve was filed as active; the % refers to the signal ratio; also: series mostly up to about 63 µM). Put shortly: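 Heat shock element–beta-lactamase HeLa reporter cells; qHTS with compounds for 5 h at 37 C; detection by FRET substrate fluorescence after 2.5 h at RT.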
Test [11] in a line: qHTS assay to identify small molecule agonists of the peroxisome proliferator-activated receptor delta (PPARd) signaling pathway - cell viability counter screen (AID 743211). Also: nearly all actives have a fitted effect of over 55% in size. Put shortly:
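HEK293H PPARd-bla, 3000 cells/well; 5 h preincubation 37C/5% CO2; cpd in DMSO, 17 h 37C; B/G FRET substrate 2 h RT; CellTiter-Glo 30 min RT, luminescence.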

In test [12] the target is Peroxisome proliferator-activated receptor delta (Homo sapiens) (UniProt Q03181). Kind of test: qHTS assay to identify small molecule agonists of the peroxisome proliferator-activated receptor delta (PPARd) signaling pathway (AID 743212; calls by dose curve). The method, boiled down:
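Beta-lactamase reporter read by fluorescence (LiveBLAzer B/G FRET, 2 h, room temperature). Test agents, in DMSO, incubated at 37 C with PPARd-bla HEK293H cells.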

Test [13] shares this target. Description: qHTS assay to identify small molecule antagonists of the peroxisome proliferator-activated receptor delta (PPARd) signaling pathway (AID 743215; active = well fitted inhibition curve with a large enough effect in the signal ratio in the repeat runs, not every such curve was filed as active; the % refers to the signal ratio;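 also: cells stimulated with agonist L165041 at 300 nM final during compound exposure; series mostly up to about 62 µM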). Put shortly: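 Here, a reporter line (HEK293H, beta-lactamase under a UAS) measures PPARd signaling. Compounds are tested against agonist L165041 at 300 nM final concentration over 17 h at 37 C, with fluorescence read after substrate.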

For test [14], the target named is Bile acid receptor (Homo sapiens) (UniProt Q96RI1). Kind of test: qHTS assay to identify small molecule antagonists of the farnesoid-X-receptor (FXR) signaling pathway (AID 743217; active = well fitted inhibition curve with a large enough effect in the signal ratio in the repeat runs, not every such curve was filed as active; the % refers to the signal ratio). The method, boiled down:
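Test compounds are pin-transferred onto FXR-bla HEK 293T cells, then chenodeoxycholic acid is added at 50 uM final. After 16 h at 37 °C, LiveBLAzer B/G substrate is applied for 2 h at room temperature and fluorescence read.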

Test [15] can be described thus: qHTS assay to identify small molecule agonists of the farnesoid-X-receptor (FXR) signaling pathway - cell viability counter screen (AID 743218). Also: nearly all actives have a fitted effect of over 45% in size. Put shortly: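 Quantitative HTS counter screen measuring ATP-based viability via CellTiter-Glo luminescence in HEK 293T cells carrying a UAS-driven beta-lactamase reporter, after 16 h compound exposure at 37 C.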
Test [16] has as its target Bile acid receptor (Homo sapiens) (UniProt Q96RI1). Kind of test: qHTS assay to identify small molecule agonists of the farnesoid-X-receptor (FXR) signaling pathway (AID 743220; active = well fitted activation curve with a large enough effect in the signal ratio in the repeat runs, not every such curve was filed as active; the % refers to the signal ratio). Put shortly: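 FXR-UAS-bla HEK 293T cells carrying a UAS-driven beta-lactamase reporter were plated for 5 h at 37C/5% CO2, then exposed to DMSO-dissolved Tox21 10K compounds for 16 h at 37C. A LiveBLAzer B/G FRET substrate was loaded for 2 h at room temperature before fluorescence reading.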

Test [17] is described as follows: qHTS assay to identify small molecule antagonists of the farnesoid-X-receptor (FXR) signaling pathway - cell viability counter screen (AID 743221; active = well fitted cell-killing curve with a large enough effect in the repeat runs, not every such curve was filed as active; also: nearly all actives have a fitted effect of over 50% in size). Put shortly:
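Luminescence from CellTiter-Glo measures cytotoxicity in GeneBLAzer FXR-UAS-bla HEK 293T cells. Cells were exposed to compounds with 50 uM chenodeoxycholic acid (final) for 16 h at 37 C, in wells also used for the reporter readout.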

Test [18] addresses Vitamin D3 receptor (Homo sapiens) (UniProt P11473). Description: qHTS assay to identify small molecule agonists of the vitamin D receptor (VDR) signaling pathway (AID 743222; calls by dose curve). Put shortly:
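Tox21 cell reporter format: VDR-bla line, 16 h compound exposure in 5% CO2 at 37C, then fluorescence intensity after 2 h with LiveBLAzer B/G FRET substrate.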

Test [19] can be described thus: qHTS assay to identify small molecule antagonists of the peroxisome proliferator-activated receptor delta (PPARd) signaling pathway - cell viability counter screen (AID 743213). Also: nearly all actives have a fitted effect of over 50% in size. Put shortly:
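CellTiter-Glo was added to PPARd-bla HEK293H wells following 17 h compound treatment in the presence of 300 nM L165041. Luminescence was recorded after 30 min at room temperature.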

Test [20] concerns the target Vitamin D3 receptor (Homo sapiens) (UniProt P11473). Kind of test: qHTS assay to identify small molecule antagonists of the vitamin D receptor (VDR) signaling pathway (AID 743223; active = well fitted inhibition curve with a large enough effect in the signal ratio in the repeat runs, not every such curve was filed as active; the % refers to the signal ratio). Put shortly: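 Antagonist mode uses 1alpha,25-dihydroxyvitamin D3 at 3 nM final as stimulus. VDR-bla cells receive compounds in DMSO, incubate 16 h at 37C, then a beta-lactamase FRET substrate for 2 h at room temperature before fluorescence measurement.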

Several values for one entry are separate records, joined by “and”; a condition that tells them apart may be missing. Equal entries are not always repeated. Records with an inconclusive call do not appear. Some structures have more than one record in an assay (separate samples or runs), and their calls can disagree. Activity calls are given as the source filed them. Unless noted, calls follow the shape of the dose curve; as a rule, active = well fitted curve in the direction sought with a large enough effect in the repeat runs; inconclusive = weak or mixed curves; inactive = no such curve, though single readings can be large; an effect the other way counts as inactive or inconclusive. Residues, ends and D or L forms follow the SMILES beside them.

Experimental findings from PubChem BioAssay (Tox21) are described below.

Chain of Bile acid receptor (Homo sapiens) (Q96RI1 whole entry, looked up): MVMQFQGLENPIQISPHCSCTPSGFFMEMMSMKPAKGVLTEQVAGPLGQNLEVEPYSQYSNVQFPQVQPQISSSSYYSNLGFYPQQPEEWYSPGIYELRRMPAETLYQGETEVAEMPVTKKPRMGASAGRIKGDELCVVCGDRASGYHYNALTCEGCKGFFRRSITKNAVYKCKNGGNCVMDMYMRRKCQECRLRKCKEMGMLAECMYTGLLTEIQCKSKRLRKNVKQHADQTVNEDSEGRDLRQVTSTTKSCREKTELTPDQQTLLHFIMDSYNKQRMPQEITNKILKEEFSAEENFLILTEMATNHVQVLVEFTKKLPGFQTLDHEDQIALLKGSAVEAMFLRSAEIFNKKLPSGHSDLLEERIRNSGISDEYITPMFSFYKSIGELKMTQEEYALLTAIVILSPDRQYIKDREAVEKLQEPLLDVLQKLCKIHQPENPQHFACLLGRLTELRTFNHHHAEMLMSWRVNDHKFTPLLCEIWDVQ
Chain of Vitamin D3 receptor (Homo sapiens) (P11473 whole entry, looked up): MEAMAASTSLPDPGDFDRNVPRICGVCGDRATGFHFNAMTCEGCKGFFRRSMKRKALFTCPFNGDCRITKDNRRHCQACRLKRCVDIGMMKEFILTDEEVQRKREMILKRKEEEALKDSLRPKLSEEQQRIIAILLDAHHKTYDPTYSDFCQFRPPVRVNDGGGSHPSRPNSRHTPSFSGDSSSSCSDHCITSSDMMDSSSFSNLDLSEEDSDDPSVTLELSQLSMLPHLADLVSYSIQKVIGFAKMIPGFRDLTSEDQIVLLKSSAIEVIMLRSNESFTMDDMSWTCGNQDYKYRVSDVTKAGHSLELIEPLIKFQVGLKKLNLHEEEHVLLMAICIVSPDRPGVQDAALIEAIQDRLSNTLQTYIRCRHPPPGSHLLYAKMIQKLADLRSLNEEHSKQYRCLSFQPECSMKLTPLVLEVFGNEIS
Chain of Aryl hydrocarbon receptor (Homo sapiens) (P35869 whole entry, looked up): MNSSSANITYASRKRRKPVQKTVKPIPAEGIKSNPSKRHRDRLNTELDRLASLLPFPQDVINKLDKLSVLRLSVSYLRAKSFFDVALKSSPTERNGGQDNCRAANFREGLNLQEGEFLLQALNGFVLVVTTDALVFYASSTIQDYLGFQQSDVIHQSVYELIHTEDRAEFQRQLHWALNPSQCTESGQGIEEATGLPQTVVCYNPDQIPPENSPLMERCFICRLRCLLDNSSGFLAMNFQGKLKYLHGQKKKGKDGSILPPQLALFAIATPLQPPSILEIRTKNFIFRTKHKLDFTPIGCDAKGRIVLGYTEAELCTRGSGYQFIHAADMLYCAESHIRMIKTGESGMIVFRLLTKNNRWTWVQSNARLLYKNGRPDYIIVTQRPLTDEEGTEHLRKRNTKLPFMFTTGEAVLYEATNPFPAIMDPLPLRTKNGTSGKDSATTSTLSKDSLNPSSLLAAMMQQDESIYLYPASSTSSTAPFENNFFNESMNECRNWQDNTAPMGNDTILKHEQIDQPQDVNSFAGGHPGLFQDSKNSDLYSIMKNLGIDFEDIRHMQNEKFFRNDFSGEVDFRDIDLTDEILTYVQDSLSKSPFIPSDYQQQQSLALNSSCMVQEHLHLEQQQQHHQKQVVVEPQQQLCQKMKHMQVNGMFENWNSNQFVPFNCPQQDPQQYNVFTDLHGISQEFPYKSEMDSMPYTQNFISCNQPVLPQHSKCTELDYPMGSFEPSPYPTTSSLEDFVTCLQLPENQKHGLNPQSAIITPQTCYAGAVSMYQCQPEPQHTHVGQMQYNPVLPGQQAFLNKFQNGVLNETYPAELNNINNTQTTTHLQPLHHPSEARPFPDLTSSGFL
Chain of Peroxisome proliferator-activated receptor gamma (Homo sapiens) (P37231 whole entry, looked up): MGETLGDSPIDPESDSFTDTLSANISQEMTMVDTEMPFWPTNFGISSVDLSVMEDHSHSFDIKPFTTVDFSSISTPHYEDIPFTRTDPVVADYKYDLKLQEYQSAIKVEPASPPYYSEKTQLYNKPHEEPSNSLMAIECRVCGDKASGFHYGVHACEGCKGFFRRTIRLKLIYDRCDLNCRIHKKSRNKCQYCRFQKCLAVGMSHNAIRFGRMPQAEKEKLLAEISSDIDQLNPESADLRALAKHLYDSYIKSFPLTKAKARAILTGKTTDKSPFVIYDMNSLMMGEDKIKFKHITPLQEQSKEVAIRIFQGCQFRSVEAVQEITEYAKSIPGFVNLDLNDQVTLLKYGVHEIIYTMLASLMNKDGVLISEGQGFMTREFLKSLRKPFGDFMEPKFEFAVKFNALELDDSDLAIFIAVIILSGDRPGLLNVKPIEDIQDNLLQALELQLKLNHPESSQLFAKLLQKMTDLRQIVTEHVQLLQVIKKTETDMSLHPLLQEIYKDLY
Chain of Peroxisome proliferator-activated receptor delta (Homo sapiens) (Q03181 whole entry, looked up): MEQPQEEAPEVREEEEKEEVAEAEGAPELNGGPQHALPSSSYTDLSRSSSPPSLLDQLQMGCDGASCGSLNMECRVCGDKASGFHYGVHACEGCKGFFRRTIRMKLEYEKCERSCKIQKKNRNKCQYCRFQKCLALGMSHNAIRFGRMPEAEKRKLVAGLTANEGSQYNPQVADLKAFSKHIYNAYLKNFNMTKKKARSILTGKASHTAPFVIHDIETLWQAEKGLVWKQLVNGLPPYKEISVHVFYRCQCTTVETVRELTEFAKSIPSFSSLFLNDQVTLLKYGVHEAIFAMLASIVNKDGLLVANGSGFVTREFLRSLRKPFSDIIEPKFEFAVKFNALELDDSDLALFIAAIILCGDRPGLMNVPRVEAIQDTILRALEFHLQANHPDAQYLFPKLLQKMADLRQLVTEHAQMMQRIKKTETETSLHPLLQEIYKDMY

For `NC(=O)c1ccccc1O`, the Potency result in [1], in test [2], in [3], in test [7] and in test [14] was “inactive” each time. The outcome in test [4], in test [5], in test [6], in test [8], in test [9] and in [10] was inactive. In addition, the outcome in [11], in [12], in [13], in [15], in [16] and in [17] was inactive. For the same compound, the compound was classed as inactive in test [18].

Regarding `COc1ccc2[nH]cc(CCNC(C)=O)c2c1`, the Potency entry in [1], in test [2], in test [3], in test [7] and in test [14] was “inactive” in each case. Further, the outcome in test [4], in test [5], in test [6], in [8], in [9] and in test [10] was inactive. The compound was called inactive in test [11], in test [12], in test [19], in test [13], in test [15] and in test [16]. The call in test [17] and in [18] was inactive.

Consider `CCCC(O)C(CC)CO` (configuration not stated), for which the Potency result in test [1], in test [2], in test [3] and in test [7] was “inactive” in each case. The result in [4], in [5], in test [6], in test [8], in test [9] and in test [10] was inactive. Also, the compound was classed as inactive in [11], in test [12], in [13], in test [15] and in test [17].

Consider `Cc1cn([C@H]2C[C@H](N=[N+]=[N-])[C@@H](CO)O2)c(=O)[nH]c1=O`, for which the Potency result in [1], in [2], in [3], in [7] and in test [14] was “inactive” in each case. For the same compound, the result in test [4], in test [5], in test [6], in [8], in [9] and in test [10] was inactive. The outcome in test [11], in test [12], in test [13], in test [15], in test [16] and in [17] was inactive.

Regarding `Nc1ccc(C(=O)O)cc1`, the Potency entry in [1], in test [2], in test [3], in test [7] and in [14] was “inactive” throughout. The call in [4], in [5], in [6], in test [8], in test [10] and in test [11] was inactive. Besides, the compound was classed as inactive in [12], in test [19], in [13], in test [15], in test [16] and in [17].

Turning to `O=C(O)CCC(=O)O`, the Potency result in [1], in [2], in test [3], in test [7] and in [14] was “inactive” in each case. The call in test [4], in test [5], in test [6], in [8], in test [10] and in [11] was inactive. For the same compound, the result in [12], in [19], in [13], in [15], in [16] and in test [17] was inactive. Moreover, the outcome in test [18] was inactive.

On to `CC(=O)OCC(COC(C)=O)OC(C)=O`, for which the Potency result in [1], in test [3] and in test [7] was “inactive” throughout. Besides, the Potency result in [2] is “inactive and 67.7 µM (active)”. Besides, the outcome in test [4], in test [5], in test [6], in test [8], in [10] and in test [11] was inactive. Also, the call in test [12], in test [19], in test [13], in test [15], in [17] and in [20] was inactive.

Consider `COC(=O)[C@H](Cc1ccccc1)NC(=O)[C@@H](N)CC(=O)O` (H-Asp-Phe-OMe), for which the Potency entry in test [1], in test [2], in test [3], in [7] and in [14] was “inactive” in each case. Further, the compound was called inactive in test [4], in test [5], in [6], in test [8], in test [9] and in test [10]. For the same compound, the call in test [11], in [12], in test [13], in [15], in test [16] and in test [17] was inactive.
